# H9c2 protect = modulators protecting cardiomyocytes from myocardial damage. H9c2 cardiomyocytes, H2O2 injury protection, ATPLite, 2 h. AID 588492. 0.63% of 360,000 active. protection from H2O2 cell death, % at 20 µM;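 active = compounds giving at least 50% protection of heart cells from peroxide-induced death in the single-dose screen, raw or plate-pattern-corrected value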;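 also: 0% = DMSO wells with peroxide and 100% = DMSO wells without peroxide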
# H9c2 TAG inh = triacylglycerol accumulation inhibition; H9c2 cells, Nile Red lipid (TAG) fluorescence; cells loaded with 200 µM oleic acid; inhibition, % at 12.5 µM; 0.66% of 230,000 active; AID 651582;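 active = pattern-corrected inhibition of lipid staining of at least 50% with the nuclear-stain viability signal not falling by more than 50%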;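 also: 0% = DMSO wells and 100% = triacsin C control wells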
# Gli-Sufu antag = antagonists of Gli-Sufu signaling; Sufu-KO-LIGHT fibroblasts, Gli luciferase reporter luminescence; inhibition, % at 5 µM; 0.74% of 340,000 active; AID 588413;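 active = inhibition above about 55%, limit read from the data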;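 also: 0% = DMSO-treated cells and 100% = wells with medium but no cells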
# 697 NFkB inh = inhibitors of the PMA/ionomycin-induced NF-kB reporter in 697 B cells; inhibition, % at 4 µM; 697 B-cell NF-kB luciferase reporter, 16 h; 0.33% of 330,000 active; in the data active = inhibition above about 35%
# NR2F2 inh = blocks human COUP-TFII nuclear receptor. P24468. HEK293T NGFI-A luciferase reporter, luminescence. inhibition, % at 8.6 µM. 0.7% of 370,000 active;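 active = inhibition above a per-plate cutoff, mean inhibition of test wells between control levels plus 3 SD, cut at about 38% in these data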;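 also: cells cotransfected with COUP-TFII expression vector driving the NGFI-A reporter; 0% = median of COUP-TF2 test wells and 100% = reporter-only cells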
# Target sequence (P24468 whole entry, looked up): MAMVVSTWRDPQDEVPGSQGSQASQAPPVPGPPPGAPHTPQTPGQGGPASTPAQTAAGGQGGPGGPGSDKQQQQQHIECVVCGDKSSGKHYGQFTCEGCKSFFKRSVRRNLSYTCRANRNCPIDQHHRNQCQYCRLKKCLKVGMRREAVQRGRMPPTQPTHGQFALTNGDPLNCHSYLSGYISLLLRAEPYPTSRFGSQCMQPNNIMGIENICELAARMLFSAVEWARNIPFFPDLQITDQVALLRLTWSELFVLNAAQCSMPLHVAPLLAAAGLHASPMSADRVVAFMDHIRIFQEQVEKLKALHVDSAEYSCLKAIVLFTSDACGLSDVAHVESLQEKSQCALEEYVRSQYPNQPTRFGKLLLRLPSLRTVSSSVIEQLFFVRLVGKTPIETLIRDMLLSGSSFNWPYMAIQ
# Jurkat NFkB inh = inhibitors of the PMA/ionomycin-induced NF-kB reporter in Jurkat cells. 0.53% of 330,000 active. inhibition, % at 4 µM. PMA/ionomycin-induced NF-kB luciferase reporter, luminescence; in the data active = inhibition above about 50%
# Gli antag conf = Gli-SUFU antagonism confirmation, single concentration. shares compounds with Gli-Sufu antag. Sufu-KO-LIGHT cells, Gli luciferase reporter, luminescence. inhibition, % at 5 µM. 40% of 2,500 active. AID 602428;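 active = mean inhibition at 5 µM reaching about 45%, limit read from the data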;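 also: plate controls were DMSO-treated cells for no effect and wells lacking cells for full effect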
# SufuKO cytotox = cytotoxicity counter-screen for Gli-SUFU antagonists | cytotoxicity, % at 5 µM | Sufu-KO-LIGHT cells cytotoxicity, ATP luminescence | shares compounds with Gli-Sufu antag | 32% of 2,500 active;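 active = mean cytotoxicity at 5 µM above about 25%, limit read from the data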;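 also: cells exposed to compound overnight for roughly 16 to 18 hours; plate controls were DMSO wells with cells for no effect and medium without cells for full effect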
# Wnt3a counter = Wnt3a reporter inhibition counter-screen. shares compounds with Gli-Sufu antag. Wnt-LIGHT cells, Wnt3a-driven luciferase reporter, luminescence. inhibition, % at 6.25 µM. 20% of 2,500 active. AID 651995;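 active = mean inhibition above about 25%, limit read from the data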
# Active calls of the source: *; nt = no result given. Most compounds without a hit are left out; they make up all but 2.6% or so of the library.
SMILES,H9c2 protect,H9c2 TAG inh,Gli-Sufu antag,697 NFkB inh,NR2F2 inh,Jurkat NFkB inh,Gli antag conf,SufuKO cytotox,Wnt3a counter
CC1CCN(Cc2c(C(=O)N3CCc4ccccc4C3)nc3ccc(Cl)cn23)CC1,-8,nt,51,0,20,0,21,33*,-43
CC1CC(C)CN(C(=O)c2nn(C)c3c2CS(=O)(=O)c2ccccc2-3)C1 (stereo not drawn),2,nt,53,-2,-2,9,5,13,-22
COc1ccc(-n2c(-c3ccccc3)c[n+]3c2CCC3)cc1,-13,-13,72*,18,20,48,80*,38*,23
O=C(NCCc1c[nH]c2ccccc12)OCc1cn(-c2ccc(Cl)cc2)nn1,nt,nt,nt,nt,-6,nt,nt,nt,nt
CCCn1c(N)c(C(=O)CSc2nnc(-c3ccoc3C)n2C)c(=O)n(C)c1=O,2,-13,76*,-4,4,-16,12,22,-25
O=C(COC(=O)c1cnccn1)c1cccc([N+](=O)[O-])c1,2,-3,50,8,5,15,19,16,0
N[C@H](C(=O)Nc1ccc(Cl)cc1C(=O)c1ccc[nH]1)c1ccccc1,nt,nt,nt,nt,11,nt,nt,nt,nt
COc1ccc(C2(c3ccc(OC(C)=O)cc3OC(C)=O)CC(c3ccccc3)NC(=S)N2)cc1 (stereo not drawn),-2,-10,62*,16,9,12,10,12,-13
CC(=O)Nc1ccc(-c2ccc3nnc(C)n3n2)cc1,2,18,31,-7,-6,0,nt,nt,nt
COC(=O)[C@]12C[C@H](CC(=O)N3CCCCC3)C(=O)N(Cc3cccc4ccccc34)C1=C[C@H](C1CCCC1)O[C@@H]2C,nt,nt,nt,nt,1,nt,nt,nt,nt
COc1cc(Nc2c3ccccc3nc3ccccc23)cc(OC)c1OC,-11,nt,61*,-13,-10,36,31,16,-43
CC(=O)c1cc(-c2ccccc2)c(=O)n2c1CCC2,nt,nt,nt,nt,2,nt,nt,nt,nt
O=C(CN1CCN(Cc2ccccc2Cl)CC1)N/N=C\c1ccccc1F,nt,nt,nt,nt,4,nt,nt,nt,nt
COc1cc(NC(c2ccccc2)c2ccccc2)cc(OC)c1OC,2,-5,51,14,-9,-13,23,15,9
CSC1=NCCN1C(=O)Cc1ccc(-c2ccccc2)cc1,-27,-4,62*,-10,-15,5,23,13,-94
O=C(O)CCCCCN1C(=O)C2CCCCC2C1=O (stereo not drawn),1,0,70*,13,4,-15,19,3,-18
CC(C)NS(=O)(=O)c1ccc2c(c1)oc(=O)n2C,2,-2,57*,-3,15,-1,10,2,-10
CCCc1nnc(NC(=O)CCC(=O)NCc2ccccc2Cl)s1,8,nt,55*,-10,0,2,9,15,-14
CC(C)OC(=O)C1=CNCC(C)(C)c2c1[nH]c1cc(F)ccc21,nt,nt,nt,nt,-3,nt,nt,nt,nt
c1ccc(-c2cn(-c3ccccc3)c3[n+]2CCS3)cc1,-19,-40,65*,-26,10,18,64*,26*,13
Cc1c(Cl)cccc1NC(=O)CCN1CCC(C(N)=O)CC1,2,-1,57*,15,-11,3,21,3,19
COc1ccc(CNCC(O)(c2ccccc2)c2ccccc2)cc1OC,-15,-16,53,3,10,12,15,14,-11
Cc1ccc(C(=O)N2CCN(c3nc4ccccc4n3C)CC2)cc1,4,nt,70*,-14,-8,-3,13,23,-83
O=C(C1CC1)N1CCN(c2ccc([N+](=O)[O-])cc2)CC1,-3,-32,53,4,-7,0,23,11,1
COc1ccc(Nc2nc(N)nc(CCl)n2)cc1,-9,25,6,-7,-34,4,nt,nt,nt
SMILES,H9c2 protect,H9c2 TAG inh,Gli-Sufu antag,697 NFkB inh,NR2F2 inh,Jurkat NFkB inh,Gli antag conf,SufuKO cytotox,Wnt3a counter
CCCCc1ccc2nc(NC(=O)c3cccs3)sc2c1,nt,nt,nt,nt,-31,nt,nt,nt,nt
Cc1nc(N2CCCCCC2)c2ccccc2n1,-15,nt,3,-26,31,0,nt,nt,nt
CN(C)c1nc(=NCc2ccco2)ss1,-4,nt,7,nt,nt,nt,nt,nt,nt
Cc1cc(Nc2cccc(Cl)c2)nc(NCc2ccccc2)n1,-37,-13,74*,-32,13,-7,52*,32*,-9
COC(=O)C1=C(C)N(Cc2ccccc2C(F)(F)F)C(=NCc2ccccc2)NC1c1ccc(Cl)cc1 (stereo not drawn),nt,nt,nt,nt,7,nt,nt,nt,nt
CCCn1c(SCC(=O)Nc2nc(-c3ccc(OC)cc3)cs2)nc2c1c(=O)n(C)c(=O)n2C,-2,nt,59*,-24,2,15,51*,12,5
CSc1ccc(/C=N/NC(=O)c2ccc(C)c(C)c2)cc1,-6,nt,-9,1,-15,-13,nt,nt,nt
C=CCNc1cccc2c1S(=O)(=O)N[C@H](CC(C)C)CO2,nt,nt,nt,nt,6,nt,nt,nt,nt
c1ccc(C[C@H]2CN=C(Nc3ccccc3)N2CCC2CCCC2)cc1,-10,9,24,-28,0,-2,nt,nt,nt
CCOC(=O)c1[nH]c(C)c(C(=O)OCC(=O)NCc2ccc(OC)c(OC)c2)c1C,9,28,-7,-2,14,-14,nt,nt,nt
Cc1cccc(C)c1NC1=C(Cl)C(=O)OC1OC(C)C (stereo not drawn),9,nt,52,-7,-10,-2,19,-6,11
CCCC(=O)Nc1cc(C)c(NC(=O)c2ccccn2)cn1,1,12,59*,9,-1,2,6,5,-51
CC1=C(C(=O)OC2CCCCC2)C(c2ccc(O)cc2)NC(=O)N1 (stereo not drawn),-3,nt,96*,10,7,11,24,5,-11
C[C@@H]1CN([C@H](C)CO)C(=O)c2cc(NC(=O)Nc3ccccc3)ccc2O[C@@H](C)CCCCO[C@H]1CN(C)S(=O)(=O)c1ccc(F)cc1,nt,nt,nt,nt,15,nt,nt,nt,nt
CCCC[C@H]1C2CC(OC(=O)Nc3cc(C)cc(C)c3)C(C2)[C@H]2CCCCN21 (stereo partly drawn),nt,nt,nt,nt,-14,nt,nt,nt,nt

# Assay outcomes deposited in PubChem BioAssay by several laboratories.
